GLP-1R inv ag – inverse agonists of human GLP-1 receptor; HEK293 GLP-1R CRE-luciferase, luminescence, 24 h; GLP-1R form is constitutively active; Potency, µM (top dose mostly 38.3 µM), hits mostly inhibitors; actives 1.6% (n = 410,000); further: nearly all actives have a fitted effect of over 55% in size
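qHTS in 1536-well format: reporter HEK293 cells expressing constitutive GLP-1R activity in DMEM + 10% Nu serum, 24 hr with compounds at 37 deg C, luminescence read after 12 min with detection reagent.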
GLP-1R agonist – activates the human GLP-1 receptor. Potency, µM (highest dose often 45.6 µM), hits mostly activators. actives 0.007% (n = 380,000). P43220. AID 624172. HEK293 GLP-1R CRE-luciferase, luminescence, 4-6 h; cells express a hypersensitive GLP-1R form
GLP1R cytotox – cytotoxicity in counter-screen for GLP-1R inverse agonists. HEK293 cAMP-luciferase reporter cells, luminescence, 24 h. Potency, µM (titrated, usually from 38.3 µM), hits mostly inhibitors. actives 0.13% (n = 410,000);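 further: loss of luciferase light is scored as toxicity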
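MLSMR compounds, 24 hr on cells at 37 deg C/5% CO2; luminescence after luciferase reagent (12 min RT). Inhibition counted as the undesired cytotoxic outcome.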
KCNH2 WT inh – inhibitors of human wildtype KCNH2 potassium channel; Q12809; U2OS, BacMam KCNH2, thallium flux FluxOr; active compounds read low; activity change, % at 1.84 µM; actives 0.37% (n = 340,000); AID 720551;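 active means maximum activity change below -70%; inconclusive means maximum activity change between -70% and -50%; inactive means maximum activity change above -50%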
Target sequence (Q12809 whole entry, looked up): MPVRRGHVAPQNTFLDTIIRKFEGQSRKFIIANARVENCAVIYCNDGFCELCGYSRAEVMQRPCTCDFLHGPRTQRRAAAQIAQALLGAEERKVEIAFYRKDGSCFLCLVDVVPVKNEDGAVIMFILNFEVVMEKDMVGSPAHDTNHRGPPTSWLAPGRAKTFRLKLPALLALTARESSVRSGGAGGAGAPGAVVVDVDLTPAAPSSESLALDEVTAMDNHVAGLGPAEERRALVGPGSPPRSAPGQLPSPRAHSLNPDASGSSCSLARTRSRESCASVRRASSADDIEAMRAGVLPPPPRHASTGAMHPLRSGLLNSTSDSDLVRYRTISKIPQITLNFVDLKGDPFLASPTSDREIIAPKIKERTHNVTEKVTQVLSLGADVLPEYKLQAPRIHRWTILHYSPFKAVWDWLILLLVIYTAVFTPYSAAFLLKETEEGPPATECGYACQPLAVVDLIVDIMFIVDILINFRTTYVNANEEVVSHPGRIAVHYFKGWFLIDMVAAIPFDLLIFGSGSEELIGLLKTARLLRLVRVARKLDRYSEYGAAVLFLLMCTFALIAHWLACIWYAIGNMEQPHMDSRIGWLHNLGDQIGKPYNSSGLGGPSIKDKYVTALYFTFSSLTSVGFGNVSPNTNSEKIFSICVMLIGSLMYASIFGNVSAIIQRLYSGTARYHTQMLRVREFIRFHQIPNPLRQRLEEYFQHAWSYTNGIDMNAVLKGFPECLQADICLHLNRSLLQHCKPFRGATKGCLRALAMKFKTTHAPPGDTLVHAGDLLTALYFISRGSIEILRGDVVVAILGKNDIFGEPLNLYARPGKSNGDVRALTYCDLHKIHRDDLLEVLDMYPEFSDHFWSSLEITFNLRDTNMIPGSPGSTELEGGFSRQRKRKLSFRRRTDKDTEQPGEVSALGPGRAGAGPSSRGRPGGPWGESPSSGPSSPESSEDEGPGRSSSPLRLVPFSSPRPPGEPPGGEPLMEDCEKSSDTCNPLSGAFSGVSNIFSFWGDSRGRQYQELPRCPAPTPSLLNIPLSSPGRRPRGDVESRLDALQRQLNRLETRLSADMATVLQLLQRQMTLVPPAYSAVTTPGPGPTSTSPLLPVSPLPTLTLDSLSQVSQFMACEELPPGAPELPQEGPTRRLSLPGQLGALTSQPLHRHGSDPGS
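U2OS cells were transduced with wild-type KCNH2 virus (2.03 x 10^8 / mL) for 4 h at room temperature, then cultured overnight at 37 C. Thallium flux was read with FluxOr dye. Rate constants were normalized to DMSO controls.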
GLS inh – blocks human kidney-isoform glutaminase activity. O94925. GLS enzymatic activity, qHTS titration. actives 0.21% (n = 410,000). Potency, µM (titrated, usually from 45.5 µM), most hits filed as inhibitors
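Coupled fluorescence readout: glutamate oxidase/HRP/Amplex Red detect glutamate formed by hKGA from L-glutamine (1 mM solution added). Buffer 45 mM KH2PO4 pH 8.2, 0.02% Tween-20; reads at t0 and 30 min RT.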
KCNH2 3.1 block – blocks the human KCNH2 3.1 channel isoform | U2OS KCNH2 3.1, thallium flux FluxOr; active compounds read low | activity change, % (tested at about 1.8 µM) | actives 0.95% (n = 340,000);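 active means maximum activity change below -70%; inconclusive means maximum activity change from -70% to -50%; inactive means maximum activity change above -50%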;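 further: thallium influx rate constant from kinetic fluorescence after stimulation buffer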
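Measured as rate of thallium-driven FluxOr signal in transduced U2OS cells carrying the 3.1 channel, read kinetically for 2 min upon stimulation; values are rate constants scaled to DMSO control wells.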
Of the large screens only hits and unclear results are named; the others gave an inactive call. An excerpt weighted towards active compounds, which were near 2.8% of everything screened. Unless noted, the call rests on the fitted dose curve; in most records, active means well fitted curve in the direction sought with a large enough effect; inconclusive means small, poorly fitted or top-dose-only effect, or another doubt; inactive means no such curve, though single readings can be large; an effect the other way counts as inactive or inconclusive.

COc1ccc(Br)c(Cn2c(C)c(C(=O)NCc3ccccc3C(F)(F)F)sc2=O)c1	GLP-1R inv ag inconclusive (no result: KCNH2 WT inh, KCNH2 3.1 block)
Cc1ccc(C(=O)NCc2ccc3c(c2)OCO3)cc1S(=O)(=O)N1CCCCC1	GLP-1R inv ag inconclusive, KCNH2 WT inh -91
O=C(NCc1ccccc1)c1cccc(COc2ccc(Cl)cc2)c1	GLP-1R inv ag inconclusive, KCNH2 3.1 block inconclusive
CC(C)C(=O)Nc1cccc(C(=O)NCc2ccc3c(c2)OCO3)c1	none
CC1(C(=O)O)Sc2[nH]c(=O)sc2C2c3ccccc3OC(=O)C21 (centres undefined)	none
CCOC(=O)c1c(C)[nH]c(C(=O)OCC(=O)Nc2sccc2C(N)=O)c1C	GLP-1R inv ag 11µM, GLP1R cytotox inconclusive
COc1ccc(/C=C(/C(=O)NCc2ccccc2)c2ccccc2)cc1	GLP-1R inv ag 25µM
CCN(CCCC(=O)c1ccc(F)cc1)CCc1ccccc1	GLP-1R inv ag inconclusive, KCNH2 WT inh inconclusive, KCNH2 3.1 block -90.1
COc1cccc(CN2CCN(Cc3cc(OC)c(OC)c(OC)c3)CC2)c1OC	none
CC(C)(C)c1ccc(C(=O)Nc2ccc(Oc3cccnc3)nc2)cc1	GLP-1R inv ag 8.91µM
C=CCOc1ccc(CN(C)CC(O)COc2ccc(CCC(C)=O)cc2)cc1 (centres undefined)	GLP-1R inv ag 11µM
COc1ccc(OC)c(N2C(=O)[C@@H]3C(c4ccccc4Cl)=NO[C@@H]3C2=O)c1	GLS inh 11.2µM
CCOc1ccc(N(C(=O)c2ccc(S(=O)(=O)N3CCCC3)cc2)C2C=CS(=O)(=O)C2)cc1 (centres undefined)	none
S=C(NCCc1ccccc1)N1CCN(C2CCCCC2)CC1	KCNH2 3.1 block -92.7
CN(C)S(=O)(=O)c1ccc(Cl)c(C(=O)NNC(=O)Cn2ccc(C(F)(F)F)n2)c1	none
COc1ccccc1CNC(=O)CCn1c(=O)c2cccn2c2cccnc21	none (no result: GLP-1R agonist, KCNH2 WT inh, KCNH2 3.1 block)
Cc1ccc(C(c2sc3nc(-c4ccco4)nn3c2O)N2CCN(Cc3ccccc3)CC2)cc1 (centres undefined)	none (no result: GLP-1R agonist, KCNH2 WT inh, KCNH2 3.1 block)
O=C(O)c1ccccc1NN=Cc1ccccc1	KCNH2 3.1 block -77
Cc1ccc(C(=O)O/N=C(\N)c2ccccn2)c(Cl)c1	GLP-1R inv ag 1.12µM, GLP1R cytotox inconclusive
CN1CCN(CCCNC(=O)c2ccc(/C=C3/Sc4ccccc4N(Cc4cccc(Cl)c4)C3=O)cc2)CC1	GLP-1R inv ag inconclusive
O=C(Cn1cncn1)NCCC(c1ccccc1)c1ccccc1	none
NNC(=O)c1cccc(COc2ccc(Br)cc2)c1	GLP-1R inv ag 5µM
O=C(NCC(c1cccnc1)N1CCc2ccccc21)c1cccc(F)c1 (centres undefined)	none (no result: GLP-1R agonist, KCNH2 WT inh, KCNH2 3.1 block)
CCC1CCc2sc(C(=O)N(C)CC(=O)Nc3ccc(N4CCOCC4)cc3)cc2C1 (centres undefined)	GLP-1R inv ag inconclusive, GLP1R cytotox inconclusive
CC(=O)[C@@]1(O)CC[C@H]2[C@@H]3C=C(Cl)C4=CC(=O)CC[C@]4(C)[C@H]3CC[C@@]21C	none (no result: GLP-1R inv ag, GLP1R cytotox, KCNH2 WT inh, KCNH2 3.1 block)
CCOC(=O)c1c(C)[nH]c(C)c1S(=O)(=O)NCC1CCN(Cc2ccc(C)cc2)CC1	GLP-1R inv ag inconclusive
CC(C)c1ccc(OCC(O)CN2CCN(c3ccccc3)CC2)cc1 (centres undefined)	GLP-1R inv ag 10µM, GLP1R cytotox inconclusive
COc1ccc(C(CNC(=O)c2cc(S(=O)(=O)N3CCN(c4ccccc4)CC3)ccc2Cl)N(C)C)cc1 (centres undefined)	GLP-1R inv ag 10µM
COc1ccc(-c2cc(C(=O)N3CCN(c4ncccn4)CC3)c3ccccc3n2)cc1OC	GLP1R cytotox inconclusive, KCNH2 3.1 block -142
